Experimental data from PubChem BioAssay AID2701 (National Center for Advancing Translational Sciences (NCATS), 2010).
The other results are listed elsewhere or left out. Results filed as inconclusive are left out. Calls of active or inactive are those of the source. The call rests on the fitted dose curve; in most records, active means well fitted inhibition curve with a large enough effect; inconclusive means small, poorly fitted or top-dose-only effect, or another doubt; inactive means no such curve, though single readings can be large or run the other way.

Target: 4'-phosphopantetheinyl transferase ffp (Bacillus subtilis) (UniProt Q9F4F7)
Assay: Confirmation qHTS Assay for Inhibitors of Bacillus subtilis Sfp phosphopantetheinyl transferase (PPTase)
Details: Sfp PPTase enzymatic assay, qHTS titration; series mostly up to 114 µM
Excerpt: The covalent attachment of a phosphopantetheinyl (4'-PP) arm to a variety of synthases and other proteins is a key posttranslational protein modification. The 4'-PP is installed on the proteins post-translationally from coenzyme A (CoA) on a conserved serine residue by action of phosphopantetheinyl transferase (PPTase) enzymes. Phosphopantetheinylation is essential for synthase activity, and removal of the PPTase gene precludes natural product synthesis in microorganisms, or in the case of fatty acid biosynthesis, renders the organism unviable. PPTase enzymes belong to a distinct structural superfamily. Within bacteria, these enzymes are grouped into two classes based upon primary structure, the AcpS-Type and Sfp-Type PPTases.
Sfp-type PPTases, corresponding to an activator of surfactin production in Bacillus subtilis, are responsible for modifying type I polyketide and nonribosomal peptide synthases of prokaryotes. Sfp-type PPTases are responsible for the activation of a variety of pathogen-associated virulence factors. Among these compounds are toxins such as mycolactone from Mycobacterium ulcerans, siderophores such as vibriobactin from Vibrio cholerae or mycobactin from Mycobacterium tuberculosis, as well as the mycolic acids which form the waxy cell wall of Mycobacteria. The biosyntheses of these natural products are considered attractive targets for drug design.
In search of small molecule Sfp-PPTase inhibitors, a fluorescence quenching assay was developed for detection of Bacillus subtilis Sfp-PPTase enzymatic activity in a miniaturized high-throughput format. The consensus ybbr acceptor peptide […] was N-terminally labeled with Black Hole Quencher-2 (BHQ-2) and used in combination with rhodamine-labeled coenzyme A as a co-substrate.
Inhibition of Sfp-PPTase was detected by recording the fluorescence intensity change over a 30-minute reaction period at a 525 nm excitation and 598 nm emission. Reagents were supplied by Michael Burkart and Timothy Foley, University of California at San Diego.
Assay Submitter: Michael Burkart, University of California, San Diego
Screening Center PI: Austin, C.P.
Screening Center: NIH Chemical Genomics Center [NCGC]
Assay Buffer: 50 mM Hepes-Na pH 7.6, 10 mM MgCl2, 0.01% Nonidet P-40, and 0.01% BSA.
3 uL of Sfp-PPTase enzyme (final concentration 15 nM) and 1 uL of substrate mixture (final concentration for rhodamine-CoA and BHQ-2-YbbR 5 uM and 12.5 uM, respectively) dispensed in columns 1, 2, 5 - 48. Columns 1 and 2 used to generate neutral control (uninhibited reaction)
Three uL of reagents, consisting of buffer (in columns 3 and 4 as negative control) and Sfp-PPTase (in columns 1, 2, 5 - 48) were dispensed into 1,536-well Greiner black solid bottom plate. Compounds (23 nL) were transferred via Kalypsys pintool equipped with 1,536-pin array. The plate was incubated for 15 min at room temperature, followed by the addition of 1 uL substrate to start the reaction. The plate was then centrifuged at 1000 rpm for 15 seconds, and the fluorescence intensity recorded on a ViewLux High-throughput CCD imager (Perkin-Elmer) using standard BODIPY optics (525 nm excitation and 598 nm emission). The plate was then incubated for 30 minutes, and a second read on the ViewLux was performed. The fluorescence intensity difference over the 30-minute period was used to calculate the respective reaction rate for each well.
Potency means the concentration at half of the fitted maximal effect.

4'-phosphopantetheinyl transferase ffp (Bacillus subtilis), sequence (Q9F4F7 whole entry, looked up): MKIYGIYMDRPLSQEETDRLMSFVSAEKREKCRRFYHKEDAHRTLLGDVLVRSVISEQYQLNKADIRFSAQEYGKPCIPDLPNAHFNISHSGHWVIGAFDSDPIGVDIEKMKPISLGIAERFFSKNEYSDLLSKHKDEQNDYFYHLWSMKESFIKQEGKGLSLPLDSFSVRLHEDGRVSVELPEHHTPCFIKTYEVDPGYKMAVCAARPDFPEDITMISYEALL

Q: For `Cc1ccc(NC(=O)c2c(NC(=O)CCC(=O)O)sc3c2CCCCC3)cc1`, which Potency is on record?
A: Its Potency is 14.8 µM (active).

Q: `CC(C)(C)c1nnc(NC(=O)C2c3ccccc3Oc3ccccc32)s1` was tested. Which Potency did it give?
A: The Potency was 4.69 µM (active).

Q: Which Potency does the source give for `OCCN1CCN(C(=S)c2ccc(-c3ccccc3)cc2)CC1` here?
A: The Potency was 14.8 µM (active).

Q: For `Cc1ccc(/C=C(\C#N)C(=O)Nc2cccc3ncccc23)o1`, which Potency is on record?
A: The Potency was 26.4 µM (active).

Q: `Cc1nn2c(c1-c1ccccc1)N=C(c1ccco1)CC2c1ccccc1` (configuration not stated) was tested. Which Potency did it give?
A: The Potency was 37.3 µM (active).

Q: How did the Potency turn out when `CCCOC(=O)Nc1sc2c(c1C(=O)OCC)CCC2` was run?
A: Its Potency is 29.6 µM (active).

Q: How did the Potency turn out when `COc1ccc(OCc2nnc3n2N=C(c2ccccc2)C(CC(=O)O)S3)cc1` (configuration not stated) was run?
A: Its Potency is 2.35 µM (active).

Q: How did the Potency turn out when `FC(F)(F)C1CCCN(c2nsc3ccccc23)C1` (configuration not stated) was run?
A: Its Potency is 2.1 µM (active).

Q: Which Potency does the source give for `O=c1[nH]c2ccccc2n2c(-c3ccccc3)nnc12` here?
A: The Potency was 2.1 µM (active).

Q: With `CCC(c1nnnn1Cc1ccco1)N(Cc1cc2cc(OC)ccc2[nH]c1=O)C1CCCCC1` (configuration not stated) as the compound, how does the Potency read?
A: Its Potency is 9.37 µM (active).

Q: Which Potency does the source give for `NC(=O)c1c(NC(=O)CSc2nnc(-c3ccco3)n2N)sc2c1CCCC2` here?
A: Its Potency is 14.8 µM (active).

Q: How did the Potency turn out when `c1ccc(-c2nc(NCc3ccco3)c3ccccc3n2)cc1` was run?
A: Its Potency is “inactive”.
